In the supplement of paper PMC5407854, “Inhibitor of ppGalNAc-T3-mediated O-glycosylation blocks cancer cell invasiveness and lowers FGF23 levels” (eLife, 2017):
In all, about 1,700 compounds were measured (“T3 sensor activation Q score (MG/GFP ratio z-score vs DMSO controls)”: median about 0.25, highest 2% from about 1.9 on). For the sample, the highest values were picked, then their nearest neighbours and some compounds at random.

test system: ppGalNAc-T3 sensor; assay: T3 sensor activation Q score (MG/GFP ratio z-score vs DMSO controls) (SD units); higher = more sensor activation (inhibition of ppGalNAc-T3 glycosylation); conditions: HEK293 sensor cells; 10 µM; 6 h
Experimental: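 Cells were treated with compound at 10 uM for 6 h, then MG/GFP ratio was read by flow cytometry (10,000 cells per well, duplicate wells). Q = (R - R_neg)/SD_neg relative to DMSO vehicle controls; the signal rises when the glycosyltransferase is inhibited.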

Compound	T3 sensor activation Q score
NC(N)=NS(=O)(=O)c1ccc(N=C2C(=O)Nc3ccccc32)cc1	0.3
CC(=O)NC1(C(=O)O)CCCC1	-1.1
CCOC(=O)Nc1csnn1	-0.7
C#Cc1cccc(NC(=O)c2ccc(Cl)cc2Cl)c1	-0.65
COc1cc2c(c(OC)c1O)C(=O)CO2	1.55
CCOc1ccc(NC(=S)NC(=O)c2ccco2)cc1	-1.05
O=C(CC1C=Cc2ccccc2N1C(=O)c1ccccc1)c1ccccc1 (stereo not drawn)	-1.4
CC1(C)OC2C(CO)OC(n3cnc4c(=S)nc[nH]c43)C2O1 (stereo not drawn)	0.4
C#Cc1cccc(Nc2ncnc3cc(OCCOC)c(OCCOC)cc23)c1	2.15
COC1=C[C@@H](C)[C@@H]2C[C@H]3OC(O)C[C@H]4C(C)=C(OC)C(=O)[C@H]([C@@]2(C)C1=O)[C@@]34C (stereo partly drawn)	0.4
CC(C)(C)N1CC(OC(N)=O)C1	1.65
CC1(C)N=C(N)NC(=NCCCOc2ccc([N+](=O)[O-])cc2)N1	0.35
COc1cc(Nc2c(C#N)cnc3cc(OCCCN4CCN(C)CC4)c(OC)cc23)c(Cl)cc1Cl	1
O=C(NN1CCCCC1)NN1CCCCC1	1.35
O=C(COc1cc(Cl)c(Cl)cc1Cl)Nc1ccc([N+](=O)[O-])cc1Cl	-0.3
Cc1c(CCO)c(=O)n2n1CCCC2	-0.55
c1ccc2[nH]c(CCCCCc3nc4ccccc4[nH]3)nc2c1	-0.5
Cn1c(=O)c2c(nc(OCCc3ccccc3)n2C)n(C)c1=O	1.6
O=C1OC(CN(Cc2ccccc2)Cc2ccccc2)CN1/N=C/c1ccc([N+](=O)[O-])o1 (stereo not drawn)	-0.6
COc1ccc([N+](=O)[O-])cc1NS(=O)(=O)c1ccc(C)cc1	-0.7
Cn1c(=O)c2c(nc(Cc3ccccc3)n2C)n(C)c1=O	1.9
CC(C)CCCCCCCCCCCCC(=O)NCC(=O)NC1C(C)OC(Nc2ncnc3nc[nH]c23)C(O)C1O (stereo not drawn)	-1.5
COc1cc(NC(C)=O)c2ncccc2c1NC(C)=O	1.2
CN(C)c1nc(=NCc2ccco2)ss1	-1.15
CC(C)(C)NC(=O)c1ccc(C(=O)NC(C)(C)C)cc1	-0.4
O=C1/C(=C\c2ccc([N+](=O)[O-])cc2)CCc2ccccc21	0.4
Cc1nc(C(N)=O)nc2ccccc12	0.2
COC(=O)CC1(C(=O)OC)Nc2cc(Cl)c(Cl)cc2S(=O)(=O)N1O (stereo not drawn)	0.7
